High-throughput results deposited in PubChem by National Center for Advancing Translational Sciences (NCATS).
This is a sample that favours compounds with a hit; in the whole collection about 8% have one here.
FBPA coupling cs – counter-screen for Giardia aldolase inhibitors: coupling enzyme system; coupling enzyme system counterscreen, AmpLite Red fluorescence; hit rate 0.67% among 290,000; activity change, negative = inhibition, % at 58.2 µM, hits read low; AID 2472; in the data active means activity change below about -30%
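Compounds tested against the coupling enzymes alone at 57.5 uM final; readout was AmpLite Red fluorescence (525/598 nm) after 20 min at RT.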
ELG1 repair inh – ELG1-dependent DNA repair inhibition; HEK293T ELG1-luciferase reporter, luminescence, 16 h; DNA damage induced by 5-fluorouridine; Potency, µM (doses to about 46.1 µM), for inactives: at the highest dose activity change, negative = inhibition, most hits filed as inhibitors; hit rate 2.3% among 330,000; further: potency means the concentration at half of the fitted maximal effect; nearly all actives have a fitted effect of over 55% in size
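In this reporter screen, reduction of luminescence relative to DMSO vehicle indicated activity. Compounds and 5-fluorouridine were added together to 2,000 cells per well, incubated for 16 hr at 37 °C, then developed with ONE-Glo.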
RORgamma inh – ROR gamma (mouse) transcription inhibition; AID 2551; Drosophila S2 Gal4-RORgamma UAS-luciferase reporter, 20 h; Potency, µM (top dose mostly 53.6 µM), inactives show at the highest dose activity change, negative = inhibition, actives largely listed as inhibitors; hit rate 5.4% among 310,000; further: potency means the concentration at half of the fitted maximal effect; nearly all actives have a fitted effect of over 60% in size
Target sequence (P51450 whole entry, looked up, the tested form may be a part): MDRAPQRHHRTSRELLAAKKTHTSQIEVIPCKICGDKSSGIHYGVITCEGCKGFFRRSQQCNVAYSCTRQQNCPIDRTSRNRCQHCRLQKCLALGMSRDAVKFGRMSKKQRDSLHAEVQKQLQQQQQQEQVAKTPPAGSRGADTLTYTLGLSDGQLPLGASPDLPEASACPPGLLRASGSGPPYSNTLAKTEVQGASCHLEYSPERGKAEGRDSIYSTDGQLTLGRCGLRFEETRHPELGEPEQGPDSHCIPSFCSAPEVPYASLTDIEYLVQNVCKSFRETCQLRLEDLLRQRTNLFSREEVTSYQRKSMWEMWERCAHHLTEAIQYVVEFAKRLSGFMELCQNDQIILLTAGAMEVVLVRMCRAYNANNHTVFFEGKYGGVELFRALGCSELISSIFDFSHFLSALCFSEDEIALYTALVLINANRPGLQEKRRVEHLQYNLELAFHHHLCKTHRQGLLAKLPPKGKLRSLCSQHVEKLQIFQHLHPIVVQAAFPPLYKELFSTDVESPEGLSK
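ROR gamma transcriptional activity was tracked as Gal4-UAS luciferase output in stably transfected Drosophila Schneider cells, with compound added 1 hr before 700 uM copper sulfate induction and a 20 hr ambient-temperature incubation.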
TSHR antagonist – antagonists of human thyroid stimulating hormone receptor; AID 504810; TSHR-expressing cells, TSH-stimulated cAMP HTRF, 2 h; hits give low values; hit rate 0.2% among 330,000; activity change, negative = inhibition, % at 11.5 µM;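 active means activity change below a set negative limit, meaning inhibition stronger than a set level, cut at about -70% in these data; inconclusive means activity change between two set negative limits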
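TSHR-expressing cells, 200/well, pre-treated with compound, then stimulated with EC80 TSH (4nM final) for 2 hours at 37 deg C. cAMP measured by competitive HTRF: anti-cAMP cryptate antibody in lysis buffer plus cAMP-d2, read after 30 minutes at room temperature.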
VP16 counter – Gal4-VP16 reporter inhibition counter-screen. Drosophila S2 Gal4-VP16 UAS-luciferase, luminescence, 20 h. Potency, µM (doses to about 53.6 µM), for inactives: at the highest dose activity, negative = inhibition, actives largely listed as inhibitors. hit rate 3.5% among 310,000;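 further: Gal4-VP16 expression switched on by copper sulfate through the metallothionein promoter; potency means the concentration at half of the fitted maximal effect; nearly all actives have a fitted effect of over 50% in size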
* = called active by the depositor; u = inconclusive; x = no result given; [ ] = another dose, or the depositor's remark. Unless noted, the call rests on the fitted dose curve; in most records, active means well fitted curve in the direction sought with a large enough effect; inconclusive means small, poorly fitted or top-dose-only effect, or another doubt; inactive means no such curve, though single readings can be large; an effect the other way counts as inactive or inconclusive. On the % scale 0 is the no-effect control and ±100 the full control effect.

SMILES | FBPA coupling cs | ELG1 repair inh | RORgamma inh | TSHR antagonist | VP16 counter
O=C(O)[C@@H]1CCCN1 | x | x | -18%[10 µM] | x | -4%
CNC(=S)NCCN1CCOCC1 | 1 | 16% | -3% | 3 | -5%
Cc1ccc(CNC(=O)Cc2ccc(Br)cc2)cc1 | -4 | 0% | 36% | 0 | 18%
Cc1ccc(Cc2ccc(C(=O)NNC(N)=S)o2)cc1 | 2 | 2% | 10µM* | 4 | -16%
O=C(NCc1ccccc1)C(c1c(F)cccc1Cl)N(C(=O)c1csnn1)C1CC1 (stereo unspecified) | -1 | -2% | 1% | 5 | 6%
Cn1c(=O)c2c(nc(NCCNC(=O)c3ccco3)n2Cc2ccc(Cl)cc2Cl)n(C)c1=O | 2 | u | 2% | -8 | 0%
O=C(Nc1nc(-c2ccc(F)cc2)cs1)c1cccc(N2C(=O)CCC2=O)c1 | 0 | u | x | 16 | x
COc1cccc(-c2n[nH]c(=S)n2Cc2ccco2)c1 | 2 | -1% | 16µM* | -10 | u
COc1ccc(/C=C2/SC(=S)N(CCCC(=O)Nc3ccc(O)cc3)C2=O)cc1 | -1 | -9% | 0.28µM* | -3 | 1.4µM*
CCN=C1S/C(=C\c2ccc(N3CCOCC3)cc2C)C(=O)N1CC | 3 | 5.8µM* | u | -1 | 19%
O=C(NC(=S)Nc1ccccc1N1CCCC1)c1ccccc1[N+](=O)[O-] | 0 | 3% | 2.8µM* | -10 | 4µM*
COc1cccc2cc(C(=O)NCc3ccc(Cl)cc3)c(=N)oc12 | -11 | 22% | 0.089µM* | 31 | u
CC(=O)Oc1c(C)c(C)c2c(c1C)CC[C@@](C)(CCC[C@H](C)CCC[C@H](C)CCCC(C)C)O2 | 1 | 7% | -15% | -6 | -2%
CCOc1ccc(NC(=O)CCCn2c(=S)[nH]c3ccsc3c2=O)cc1 | -1 | -11% | 13µM* | -1 | u
Cn1c(=O)n(CCc2ccccc2)c(=O)c2c1nc1n2CCCN1CCc1ccccc1 | -1 | 23µM* | -2% | -14 | -16%
COc1ccc(OC)c(/C=N/NC(=O)c2csc3ccccc23)c1 | -2 | -11% | 13µM* | -6 | 0%
CC(=O)c1c(O)cc(O)c(C(C)=O)c1O | 0 | u | u | -94* | 10µM*
O=C1[C@H]2[C@@H](C(=O)N1c1cccc3ccccc13)C1(C(=O)c3ccccc3C1=O)N1CCC[C@@H]21 | -10 | 8% | -80% | 1 | 20µM*
CCOC(=O)c1cnc(-n2nc(C)cc2C)nc1N(CC)CC | -1 | u | 1µM* | -9 | 4.5µM*
Cn1c(SCC(=O)Nc2ccc3nc(SCC(=O)N4CCCC4)sc3c2)nnc1-c1ccc(N)cc1 | 0 | 8.2µM* | 31% | -11 | 5%
COc1cc(/C=N/NS(=O)(=O)c2ccc(C)cc2)ccc1OCc1cccc(C(=O)O)c1 | 7 | u | u | -8 | -11%
CCOc1ccc(NC(=O)CN2CCN(CC(=O)c3ccc(OC)c(OC)c3)CC2)cc1 | 2 | 0% | 2.5µM* | 2 | 5%
CCOc1cc(N2CCOCC2)c(OCC)cc1NC(=O)Cc1ccccc1OC | -27 | u | -53% | -3 | 22µM*
O=C(N/N=C/C=C/c1ccc(Br)cc1)C(O)c1ccccc1 (stereo unspecified) | -2 | 14% | 11µM* | -4 | u
Cc1ccc(C(=O)Nc2ccon2)cc1S(=O)(=O)N1CCOCC1 | 2 | 2% | 11µM* | 6 | u
SMILES | FBPA coupling cs | ELG1 repair inh | RORgamma inh | TSHR antagonist | VP16 counter
COc1ccc(C(=O)Nc2ccc(NC(=O)c3ccccc3)cc2)cc1S(=O)(=O)N1CCOCC1 | 4 | -22% | -42% | -4 | u
COc1cc2c(cc1OC)C(C)N(C(=O)/C=C/c1cc(OC)c(OC)c(OC)c1)CC2 (stereo unspecified) | 0 | 18µM* | -1% | -9 | -8%
CN1CCCN(C(=O)CNC(=O)c2ccc(Cl)cc2Cl)CC1 | x | 5% | x | -6 | x
CCCCC(=O)Oc1ccccc1C(=O)O | -3 | x | 5% | x | -16%
O=C(Nc1ccc(Oc2ccc(NC(=O)Nc3ccccc3Cl)cc2)cc1)Nc1ccccc1Cl | -3 | -18% | 2.5µM* | 9 | u
O=S1(=O)CCO[C@H]2Cc3ccccc3[C@H]2N1Cc1ccc(F)cc1 | 5 | 10% | -15% | -6 | -4%
